Eight molecules from PubChem BioAssay (NCI) can be followed below.

Compounds without any hit were thinned out: in the full panel of roughly 83,000, 20% have a hit.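 Interpretation: 100, growth as untreated; towards 0, rising growth inhibition; 0, no net growth; 0 to -100, cell death. Compounds scoring below 10 were considered active.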 Values without a mark were called inactive. Active and inactive are the calls of the source.

Test systems include NCI-H23 lung; NCI-H226 lung; NCI-H322M lung; HOP-62 NSCLC; NCI-H460 lung; HOP-92 NSCLC; NCI-H522 lung; A549/ATCC NSCLC; 786-0 renal; COLO 205 colon; DU-145 prostate; K-562 leukemia; MALME-3M melanoma; MDA-MB-231 breast; RXF 393 renal; SF-268 CNS; SF-295 CNS; SF-539 CNS; UACC-257 melanoma; M14 melanoma.
Assay in all cases: NCI-60 one-dose screen, 48 h (100 = growth as untreated, 0 = no growth, -100 = all killed)
Holding throughout (details): 10 µM unless noted

In the case of `C#CC(=O)Nc1cccc2c1cc(C)n2-c1nc2c(c(NCc3ccccc3)n1)CCCC2`, the growth in the assay with NCI-H23 lung is -43.1% (active); with NCI-H226 lung it was -40.2% (active); in the assay with NCI-H322M lung, -82.4% (active); in the assay on HOP-62 NSCLC it was -46.8% (active); with NCI-H460 lung, -48.3% (active); with HOP-92 NSCLC, -53.8% (active). The growth in the assay with NCI-H522 lung is -82.2% (active); with A549/ATCC NSCLC, -46.5% (active); in the assay with 786-0 renal, -53.1% (active); with COLO 205 colon, -69.1% (active); in the assay with DU-145 prostate, -97.1% (active); in the assay on K-562 leukemia, -13.5% (active). Also, the growth is -64.4% (active) in the assay with MALME-3M melanoma; -53% (active) in the assay with MDA-MB-231 breast; -94.4% (active) in the assay on RXF 393 renal; -29.7% (active) with SF-268 CNS; -85.4% (active) in the assay with SF-295 CNS; -79.7% (active) with SF-539 CNS. Further, the growth in the assay on UACC-257 melanoma was -73% (active); in the assay with M14 melanoma, -65.3% (active).

For `O=C1Nc2cc(-c3ccncc3)ccc2/C1=C/c1ccc[nH]1`, the growth with NCI-H23 lung was 58.5%; in the assay with NCI-H226 lung, 78.5%; with NCI-H322M lung it was 84%; in the assay on HOP-62 NSCLC, 105%; with NCI-H460 lung, 98.9%; with HOP-92 NSCLC, 104%. Further, the growth in the assay with NCI-H522 lung was 75.2%; with A549/ATCC NSCLC, 101%; in the assay on 786-0 renal, 102%; in the assay on COLO 205 colon, 112%; with DU-145 prostate it was 88.1%; in the assay with K-562 leukemia, 98.3%. Besides, the growth in the assay on MALME-3M melanoma is 65.8%; with MDA-MB-231 breast, 65.2%; with RXF 393 renal it was 93.1%; in the assay with SF-268 CNS it was 94.5%; with SF-295 CNS, 102%; in the assay with SF-539 CNS it was 91.9%. Moreover, the growth was 114% in the assay on UACC-257 melanoma and 91.9% in the assay on M14 melanoma.

In the case of `CN1CCN(C(=O)OCc2nc3c(N4CCOCC4)nc(-c4ccccc4)nc3n2C)CC1`, the growth in the assay with NCI-H23 lung is -77.1% (active); with NCI-H226 lung, -66.7% (active); in the assay with NCI-H322M lung, 58.2%; with HOP-62 NSCLC, 4.63% (active); in the assay with NCI-H460 lung it was -46.9% (active); in the assay with HOP-92 NSCLC it was -63.5% (active). The growth with NCI-H522 lung is -35.3% (active); with A549/ATCC NSCLC, 6.44% (active); with 786-0 renal, -83.3% (active); in the assay with COLO 205 colon it was -53% (active); with DU-145 prostate, -83.5% (active); with K-562 leukemia, 2.72% (active). In addition, the growth in the assay with MALME-3M melanoma is -93.9% (active); with MDA-MB-231 breast it was -86.2% (active); in the assay with SF-268 CNS it was -50.2% (active); with SF-295 CNS, 47.9%; in the assay on SF-539 CNS, -99.6% (active); with UACC-257 melanoma, -49.5% (active).

As to `O=C1CCC(NC(=S)Nc2ccccc2)N1` (centres undefined), the growth is 91.2% in the assay on NCI-H23 lung; 103% in the assay with NCI-H226 lung; 99.5% with NCI-H322M lung; 109% with HOP-62 NSCLC; 115% with NCI-H460 lung; 102% in the assay with HOP-92 NSCLC. The growth with NCI-H522 lung is 92.8%; with A549/ATCC NSCLC, 101%; with 786-0 renal, 105%; with COLO 205 colon, 120%; in the assay on DU-145 prostate, 112%; with K-562 leukemia, 97.5%. Besides, the growth in the assay on MALME-3M melanoma is 99.6%; with MDA-MB-231 breast, 109%; in the assay on RXF 393 renal it was 117%; with SF-268 CNS, 104%; with SF-295 CNS it was 110%; in the assay with SF-539 CNS, 105%. Also, the growth is 104% with UACC-257 melanoma and 110% in the assay on M14 melanoma.

For `CC1(C)CN(c2cnc(C(=O)Nc3cc(F)cc4cccnc34)cn2)CCN1`, the growth with NCI-H23 lung is 88.8%; in the assay on NCI-H226 lung, 92.7%; in the assay with NCI-H322M lung, 85.4%; in the assay on HOP-62 NSCLC, 91.8%; with NCI-H460 lung, 82.5%; in the assay with HOP-92 NSCLC, 64.6%. The growth in the assay with NCI-H522 lung is 41%; with A549/ATCC NSCLC it was 92.5%; in the assay with 786-0 renal it was 78.9%; in the assay on COLO 205 colon, 19.7%; in the assay with DU-145 prostate, 101%; with K-562 leukemia, 36.3%. Also, the growth is 47.5% in the assay with MALME-3M melanoma; 58% with MDA-MB-231 breast; 74.6% in the assay with SF-268 CNS; 97.8% in the assay with SF-295 CNS; 83.7% in the assay on SF-539 CNS; 93.5% in the assay on UACC-257 melanoma.

For `CCC(C)N(CCNc1cc(OC)cc2cccnc12)CCC(C)C` (centres undefined), the growth in the assay with NCI-H23 lung was 71.7%; with NCI-H226 lung, 88%; in the assay with NCI-H322M lung it was 111%; in the assay with HOP-62 NSCLC it was 62.4%; in the assay with NCI-H460 lung, 78.3%; in the assay on HOP-92 NSCLC, 87.9%. Moreover, the growth in the assay with NCI-H522 lung was 50%; in the assay on A549/ATCC NSCLC it was 61.6%; in the assay on 786-0 renal it was 95.7%; with COLO 205 colon, 68.3%; in the assay with DU-145 prostate, 95.6%; with K-562 leukemia, 83.2%. The growth with MALME-3M melanoma is 121%; in the assay on MDA-MB-231 breast, 84.5%; with SF-268 CNS, 78.6%; with SF-295 CNS, 97%; in the assay on SF-539 CNS it was 101%; in the assay with UACC-257 melanoma it was 87.3%.

Turning to `CSc1nc(O)c(-c2ccccc2)c(=O)[nH]1`, the growth in the assay on NCI-H23 lung was 103%; in the assay with NCI-H226 lung, 99.1%; in the assay with NCI-H322M lung, 101%; with HOP-62 NSCLC, 105%; in the assay on NCI-H460 lung it was 104%; in the assay with HOP-92 NSCLC it was 101%. In addition, the growth with NCI-H522 lung is 94.2%; in the assay with A549/ATCC NSCLC, 100%; in the assay with 786-0 renal, 101%; in the assay on COLO 205 colon it was 103%; with DU-145 prostate, 107%; in the assay on K-562 leukemia, 98%. Moreover, the growth in the assay on MALME-3M melanoma was 101%; in the assay on MDA-MB-231 breast, 98.5%; with RXF 393 renal it was 116%; with SF-268 CNS, 103%; with SF-295 CNS, 101%; in the assay with SF-539 CNS, 100%. The growth in the assay with UACC-257 melanoma and with M14 melanoma was 101% in each case.

For the molecule `CC(c1ccccc1)n1ccnc1CO` (centres undefined), the growth in the assay on NCI-H23 lung is 96.5%; in the assay on NCI-H226 lung it was 100%; with NCI-H322M lung it was 101%; in the assay with HOP-62 NSCLC, 105%; in the assay with NCI-H460 lung, 104%; with HOP-92 NSCLC, 66.5%. Further, the growth with NCI-H522 lung is 98.8%; in the assay on A549/ATCC NSCLC, 109%; in the assay with 786-0 renal, 105%; in the assay on COLO 205 colon, 106%; with DU-145 prostate, 113%; with K-562 leukemia, 105%. The growth is 85.5% in the assay with MALME-3M melanoma; 104% in the assay with MDA-MB-231 breast; 101% with RXF 393 renal; 107% with SF-268 CNS; 96.1% in the assay on SF-295 CNS; 106% in the assay with SF-539 CNS. The values for the growth in the assay on UACC-257 melanoma and in the assay with M14 melanoma were 106% and 109%, respectively.
